In the supplement of paper PMC10646978 one finds NF-kB reporter, IRF reporter and viability score data, which are given here for 14 molecules.

± gives the standard deviation.

Conditions in all cases: modulator concentration 10 µM
The subject of assay [1] is RAW-Dual (murine macrophage reporter line). The experiment in a line: NF-kB reporter (SEAP) activity fold change vs agonist alone; higher = enhanced NF-kB activity. The procedure, abridged:
(§1)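 RAW-Dual murine macrophage reporter cells were plated at 50 000 per well in 384-well plates, pin-transferred compound to 10 μM final, and pre-incubated for 1 hour at 37 °C before a PRR agonist was added and the cells incubated overnight. NF-κB activity was read from supernatant SEAP with QUANTI-Blue at 620 nm absorbance, and IRF activity from Lucia luciferase with QUANTI-Luc by luminescence. Each signal was expressed as fold change by dividing by the mean agonist-only control on the same plate. Two replicate plates were averaged, with errors obtained by propagation.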

The test system is the same in assay [2]. The assay can be described thus: IRF reporter (Lucia luciferase) activity fold change vs agonist alone; higher = enhanced IRF activity. The procedure, abridged:
as §1

Assay [3] has the same test system. The assay can be described thus: viability score (confluency relative to resting cells, overnight) (fraction); higher = more viable, active = viable (0.7 or more). Summed up:
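RAW-Dual macrophages in 384-well plates were incubated overnight with compound, final concentration 10 μM. Confluency images from IncuCyte were processed in IncuCyte software into two masks covering all imaged wells. The viability score is each well's confluency relative to resting cells, and a compound met the cutoff when both masks exceeded 70% of resting cells.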

The mark [4] stands for this setting: agonist: CpG ODN 1826 0.5 ug/mL.

Regarding `Cc1sc2ncnc(Nc3ccc(F)cc3)c2c1C`, the NF-kB reporter in assay [1] (setting [4]) is 0.813 ± 0.035; in assay [1] (agonist: LPS 0.1 ug/mL) it was 0.948 ± 0.11; in assay [1] (agonist: MPLA […]), 1.22 ± 0.071. The IRF reporter in assay [2] (agonist: 3'3'-cGAMP 10 ug/mL) worked out at 0.739 ± 0.034; in assay [2] (agonist: LPS 0.1 ug/mL), 0.935 ± 0.19; in assay [2] (agonist: MPLA […]), 1.07 ± 0.27. The viability score in assay [3] was 0.981 (active).

Turning to `CC(=C(C#N)C(=O)NCc1ccccc1)N(C)C`, the NF-kB reporter in assay [1] (setting [4]) was 0.808 ± 0.077; in assay [1] (agonist: LPS 0.1 ug/mL), 0.883 ± 0.1; in assay [1] (agonist: MPLA […]), 1.08 ± 0.11. Also, the IRF reporter in assay [2] (agonist: 3'3'-cGAMP 10 ug/mL) came out at 0.966 ± 0.045; in assay [2] (agonist: LPS 0.1 ug/mL), 1.22 ± 0.1; in assay [2] (agonist: MPLA […]), 1.26 ± 0.17. Also, the viability score in assay [3] was 1.02 (active).

On to `O=C1CCCC2=C1C(c1ccc(C(F)(F)F)cc1)Nc1ccc(C(=O)c3ccccc3)cc1N2` (stereo not drawn), for which the values for the NF-kB reporter in assay [1] (setting [4]), in assay [1] (agonist: LPS 0.1 ug/mL) and in assay [1] (agonist: MPLA […]) were 0.885 ± 0.08, 1.19 ± 0.068 and 0.759 ± 0.045, respectively. Moreover, the figures for the IRF reporter in assay [2] (agonist: 3'3'-cGAMP 10 ug/mL), in assay [2] (agonist: LPS 0.1 ug/mL) and in assay [2] (agonist: MPLA […]) were 1.55 ± 0.091, 1.36 ± 0.14 and 1.04 ± 0.12, respectively. Also, the viability score in assay [3] was 0.942 (active).

Take `COc1ccc(C2N3CC4(C)CN2CC(C)(C3)C4O)cc1` (stereo not drawn): the NF-kB reporter in assay [1] (setting [4]) was 0.816 ± 0.067; in assay [1] (agonist: LPS 0.1 ug/mL) it was 0.949 ± 0.046; in assay [1] (agonist: MPLA […]) it was 0.966 ± 0.1. Moreover, the figures for the IRF reporter in assay [2] (agonist: 3'3'-cGAMP 10 ug/mL), in assay [2] (agonist: LPS 0.1 ug/mL) and in assay [2] (agonist: MPLA […]) were 0.995 ± 0.055, 1.49 ± 0.086 and 1.66 ± 0.15, respectively. Also, the viability score in assay [3] is 1.01 (active).

Turning to `CS(=O)(=O)NCc1cccc(Oc2ccc(F)cc2)c1`, the NF-kB reporter turned out to be 1.03 ± 0.066 in assay [1] (setting [4]), 0.955 ± 0.079 in assay [1] (agonist: LPS 0.1 ug/mL) and 0.997 ± 0.029 in assay [1] (agonist: MPLA […]). For the same molecule, the values for the IRF reporter in assay [2] (agonist: 3'3'-cGAMP 10 ug/mL), in assay [2] (agonist: LPS 0.1 ug/mL) and in assay [2] (agonist: MPLA […]) were 1.1 ± 0.046, 0.992 ± 0.061 and 1.03 ± 0.1, respectively. The viability score in assay [3] is 0.997 (active).

Consider `Cc1ccc(NC(=O)c2ccc(CN3CCN(C)CC3)cc2)cc1Nc1nc(-c2cccnc2)cs1`, for which the NF-kB reporter is 0.228 ± 0.018 in assay [1] (setting [4]), 1.18 ± 0.067 in assay [1] (agonist: LPS 0.1 ug/mL) and 1.74 ± 0.17 in assay [1] (agonist: MPLA […]). Besides, the IRF reporter in assay [2] (agonist: 3'3'-cGAMP 10 ug/mL) was 0.414 ± 0.051; in assay [2] (agonist: LPS 0.1 ug/mL) it was 0.703 ± 0.051; in assay [2] (agonist: MPLA […]), 0.691 ± 0.058. For the same molecule, in assay [3], the viability score was 0.981 (active).

On to `CN1CC[C@H](c2c(O)cc(O)c3c(=O)cc(-c4ccccc4Cl)oc23)[C@H](O)C1`, for which the NF-kB reporter amounted to 0.118 ± 0.009 in assay [1] (setting [4]), 0.0512 ± 0.004 in assay [1] (agonist: LPS 0.1 ug/mL) and 0.104 ± 0.01 in assay [1] (agonist: MPLA […]). In addition, the IRF reporter in assay [2] (agonist: 3'3'-cGAMP 10 ug/mL) came to 0.0122 ± 0.0028; in assay [2] (agonist: LPS 0.1 ug/mL), 0.0166 ± 0.001; in assay [2] (agonist: MPLA […]) it was 0.0196 ± 0.0027. The viability score in assay [3] was 0.0463 (inactive).

For the molecule `O=C(Nc1nc(CC(=O)N2CCOCC2)cs1)c1ccccc1`, the NF-kB reporter turned out to be 1.02 ± 0.073 in assay [1] (setting [4]), 1.02 ± 0.09 in assay [1] (agonist: LPS 0.1 ug/mL) and 0.941 ± 0.14 in assay [1] (agonist: MPLA […]). Further, the figures for the IRF reporter in assay [2] (agonist: 3'3'-cGAMP 10 ug/mL), in assay [2] (agonist: LPS 0.1 ug/mL) and in assay [2] (agonist: MPLA […]) were 0.995 ± 0.053, 1.24 ± 0.087 and 1.29 ± 0.1, respectively. The viability score in assay [3] was 1.01 (active).

In the case of `CN1CCN(C2=Nc3ccccc3Oc3ccc(Cl)cc32)CC1` [Prestw-132], the NF-kB reporter in assay [1] (setting [4]) is 1.08 ± 0.22; in assay [1] (agonist: LPS 0.1 ug/mL), 0.804 ± 0.09; in assay [1] (agonist: MPLA […]), 0.812 ± 0.079. In addition, the IRF reporter in assay [2] (agonist: 3'3'-cGAMP 10 ug/mL) came out at 0.944 ± 0.054; in assay [2] (agonist: LPS 0.1 ug/mL) it was 1.08 ± 0.18; in assay [2] (agonist: MPLA […]), 0.961 ± 0.18. In addition, the viability score in assay [3] is 1.03 (active).

Regarding `Cc1ccc(S(=O)(=O)N2CCN(C(C)C)CC2)cc1`, the NF-kB reporter turned out to be 1.13 ± 0.11 in assay [1] (setting [4]), 0.94 ± 0.14 in assay [1] (agonist: LPS 0.1 ug/mL) and 1.01 ± 0.043 in assay [1] (agonist: MPLA […]). For the same molecule, the IRF reporter in assay [2] (agonist: 3'3'-cGAMP 10 ug/mL) turned out to be 0.96 ± 0.17; in assay [2] (agonist: LPS 0.1 ug/mL) it was 0.898 ± 0.037; in assay [2] (agonist: MPLA […]), 0.994 ± 0.1. Besides, the viability score in assay [3] was 0.996 (active).

Turning to `O=c1cc(O)nc(SCc2c(F)c(F)c(F)c(F)c2F)[nH]1`, the NF-kB reporter worked out at 1.01 ± 0.08 in assay [1] (setting [4]), 0.913 ± 0.07 in assay [1] (agonist: LPS 0.1 ug/mL) and 1.05 ± 0.049 in assay [1] (agonist: MPLA […]). Further, the IRF reporter in assay [2] (agonist: 3'3'-cGAMP 10 ug/mL) worked out at 0.646 ± 0.066; in assay [2] (agonist: LPS 0.1 ug/mL), 1.01 ± 0.1; in assay [2] (agonist: MPLA […]), 1.03 ± 0.21. Also, the viability score in assay [3] was 1 (active).

Consider `COc1ccc2c(c1)c(CC(=O)OCC(=O)O)c(C)n2C(=O)c1ccc(Cl)cc1`, for which the NF-kB reporter amounted to 0.844 ± 0.16 in assay [1] (setting [4]), 1.06 ± 0.33 in assay [1] (agonist: LPS 0.1 ug/mL) and 0.835 ± 0.053 in assay [1] (agonist: MPLA […]). Also, the figures for the IRF reporter in assay [2] (agonist: 3'3'-cGAMP 10 ug/mL), in assay [2] (agonist: LPS 0.1 ug/mL) and in assay [2] (agonist: MPLA […]) were 0.938 ± 0.029, 1.15 ± 0.25 and 1.07 ± 0.11, respectively. For the same molecule, the viability score in assay [3] was 0.985 (active).

Turning to `Nc1ncn(C2O[C@H](CO)[C@@H](O)[C@H]2O)c(=O)n1` (stereo partly drawn) [Prestw-866], the figures for the NF-kB reporter in assay [1] (setting [4]), in assay [1] (agonist: LPS 0.1 ug/mL) and in assay [1] (agonist: MPLA […]) were 2.01 ± 0.35, 1.24 ± 0.18 and 4.32 ± 0.33, respectively. In addition, the results for the IRF reporter in assay [2] (agonist: 3'3'-cGAMP 10 ug/mL), in assay [2] (agonist: LPS 0.1 ug/mL) and in assay [2] (agonist: MPLA […]) were 0.508 ± 0.033, 0.622 ± 0.14 and 0.747 ± 0.1, respectively. The viability score in assay [3] was 0.806 (active).

On to `O=C(NC1CCN(c2ccc(C(F)(F)F)cn2)C1)c1nc2ccccc2s1` (stereo not drawn), for which the NF-kB reporter is 1.09 ± 0.056 in assay [1] (setting [4]), 1.05 ± 0.088 in assay [1] (agonist: LPS 0.1 ug/mL) and 0.909 ± 0.081 in assay [1] (agonist: MPLA […]). In addition, the IRF reporter in assay [2] (agonist: 3'3'-cGAMP 10 ug/mL) came out at 0.953 ± 0.049; in assay [2] (agonist: LPS 0.1 ug/mL) it was 1.27 ± 0.076; in assay [2] (agonist: MPLA […]) it was 1.11 ± 0.28. Besides, the viability score in assay [3] is 0.983 (active).
